Measured values: PubChem BioAssay (NCI)
Where “and” joins values, the source holds several entries; their conditions need not be identical. Equal entries are not always repeated. The panel holds about 79,000 compounds, 15% with a hit somewhere; the sample as a whole holds those more often. Calls of active or inactive are those of the source. Rule as the data show it: active = growth inhibition above about 70%; inactive = the rest.

Columns and labels:
[1] = NCI Yeast Anticancer Drug Screen. Data for the rad50 strain (AID 155);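 also: 0% = growth of vehicle-only cultures of the same strain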; settings: S. cerevisiae rad50 strain growth inhibition; at 50.0 µM; active compounds read high
In short: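 Growth of the mutant yeast was measured after compound exposure and referenced to vehicle-treated cultures.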

[2] = NCI Yeast Anticancer Drug Screen. Data for the mec2-1 strain (AID 157); settings: S. cerevisiae mec2-1 strain, at 50.0 µM, active compounds read high
In short: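 Vehicle-treated cultures served as reference for growth inhibition of compound-exposed mec2-1 yeast.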

[3] = NCI Yeast Anticancer Drug Screen. Data for the sgs1 mgt1 strain (AID 161);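 also: 0% = growth of cultures given vehicle only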; settings: S. cerevisiae sgs1 mgt1 strain, at 50.0 µM, active compounds read high
In short: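 Read-out: growth inhibition vs vehicle controls. Cells: mutant yeast strain deficient in DNA damage repair.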

[4] = NCI Yeast Anticancer Drug Screen. Data for the cln2 rad14 strain (AID 165);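 also: 0% = growth equal to vehicle treated cultures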; settings: S. cerevisiae cln2 rad14 strain, at 50.0 µM, active compounds read high
In short: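 Each compound was tested on cln2 rad14 yeast. Inhibition of growth was calculated against vehicle-exposed controls.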

[5] = NCI Yeast Anticancer Drug Screen. Data for the bub3 strain (AID 167); settings: S. cerevisiae bub3 mutant strain, at 50.0 µM, active compounds read high
In short: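 Whole-cell yeast assay. The mutant strain was incubated with compounds, and growth inhibition was determined by comparison with vehicle-treated cells.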

[6] = NCI Yeast Anticancer Drug Screen. Data for the mlh1 rad18 strain (AID 175); settings: S. cerevisiae mlh1 rad18 strain growth inhibition; at 50.0 µM; active compounds read high
In short: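 Vehicle-treated cultures served as the reference for growth inhibition in a yeast strain carrying DNA damage repair alterations exposed to each compound.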

Measured: growth inhibition

CNC(C)(C)Cc1ccc(Cl)cc1
inactive: [1] 33.5% | [2] 10.8% | [3] 27.9% | [4] 24.9% | [5] 4.6% | [6] -0.45%

C=CCn1cc2c3c(cccc31)C1CC(C)CN(C)C1C2 (stereo not drawn)
inactive: [1] 34.5% | [2] 36% | [3] 25% | [4] 39.9% | [5] 33.6% | [6] 28.9%

CCCCC[N+]1=Cc2cc(O)c(O)cc2CC1
inactive: [1] -11.1% | [2] -5.7% | [3] 1.75% | [4] -24.9% | [5] -12.4% | [6] -21.7%

CC(=O)Oc1cccc2c1C(=O)C(C(=O)C=O)C1C(C=O)OC(C)(C)OC21C (stereo not drawn)
inactive: [1] 29.6% | [2] 0.1% | [3] 33.6% | [4] 14.8% | [5] 16.8% | [6] 12.1%

COc1ccc(C=O)cc1
inactive: [1] 41.5% | [2] -10.2% | [3] -7.5% | [4] -21.2% | [5] 0.8% | [6] 21.5%

CC(=O)CC1(OC(=O)C2C(C=C(C)C)C2(C)C)C(=O)Nc2ccccc21 (stereo not drawn)
inactive: [1] 40.5% | [2] 16.4% | [3] 18.6% | [4] 8.85% | [5] 23.1% | [6] 39.5%

CN1C2CCC1CC(OC(=O)C1CCC(C(=O)OC3CC4CCC(C3)N4C)(c3ccccc3)c3ccccc31)C2 (stereo not drawn)
inactive: [1] -45% | [2] -23.9% | [3] -35.3% | [4] -29.9% | [5] -34.4% | [6] -36.7%

Cc1cc(N(CCCl)CCCl)ccc1C=Nc1ccc(F)cc1[N+](=O)[O-]
inactive: [1] 4.3% | [2] 3.1% | [3] 2.65% | [4] 1.65% | [5] -8.45% | [6] 18.7%

CCN(CCCl)c1cc(CN(C)C)cc(NC(=O)c2cc(C(=O)Nc3cc(CN(C)C)cc(N(CC)CCCl)c3)n(C)n2)c1
inactive: [1] 60.2% | [2] -10.3% | [3] 27.9% | [4] 20% | [5] -3.3% | [6] 3.05%

CN1CCCC(OC(=O)C(c2ccccc2)C2(O)CCCC2)C1 (stereo not drawn)
inactive: [1] 30.6% | [2] -9.55% | [3] 27.1% | [4] -27.9% | [5] -1.85% | [6] 16.8%

CO[As](OC)c1ccc(N=Nc2ccc(N(C)C)cc2)cc1
active: [1] 98.4% | [2] 99.2% | [3] 98.9% | [4] 98.6% | [5] 99% | [6] 99.2%

CC1CN(C2CCCCC2)CO1 (stereo not drawn)
inactive: [1] -0.6% | [2] -30.8% | [3] 0.8% | [4] -10.8% | [5] -20.5% | [6] -32.2%

CN(C(=O)Oc1ccccc1)c1ccc(S(=O)(=O)F)cc1
active: [1] 97.8% | [2] 98.7% | [3] 98.8% | [4] 96.4% | [5] 98.5% | [6] 98.7%

CSCCC(NP(=S)(c1ccccc1)c1ccccc1)C(=O)O (stereo not drawn)
inactive: [1] 17.4% | [2] -3.1% | [3] 0% | [4] 16.9% | [5] -1.8% | [6] 9.5%

NC(CCP(=O)(O)O)C(=O)O (stereo not drawn)
inactive: [1] 1.1% and -34.8% | [2] -3.5% and -15.6% | [3] -5.6% and -33.7% | [4] -3.25% and 6.1% | [5] 7.7% and -23.5% | [6] -5.75% and -18.1%

O.O.O=Cc1ccccc1O.O=Cc1ccccc1O.[Ni]
active: [6] 76.9%
inactive: [1] 47.1% | [2] 52.4% | [3] 64.7% | [4] 17.1% | [5] 51.5%

COc1cccc(NC2=NCCO2)c1
inactive: [1] -17.1% | [2] -1.2% | [3] -5.95% | [4] 3.8% | [5] -2.2% | [6] -12.2%

C=C(C)C(=O)OCC12CCC(C)=CC1OC1C(=O)C(OC(=O)C(=C)C)C2(C)C12CO2 (stereo not drawn)
inactive: [1] 8.55% | [2] 19.9% | [3] -1.15% | [4] 2.75% | [5] -10.1% | [6] -34%

COc1ccc(C=C2C(=O)NC(=O)NC2=O)cc1OC
inactive: [1] 10.7% | [2] -0.6% | [3] 22.2% | [4] 8.8% | [5] -11.8% | [6] 23.9%

CCOc1ccc([N+](=O)[O-])cc1CNCCBr
inactive: [1] 3.3% | [2] -1.3% | [3] -0.45% | [4] -22.1% | [5] -3.1% | [6] 12.2%

CCC1(O)CC(O)c2c(O)c3c(c(O)c2C1C(=O)OC)C(=O)c1cccc(O)c1C3=O (stereo not drawn)
inactive: [1] 20.8% | [2] 39.8% | [3] 28.2% | [4] 21.8% | [5] 14.5% | [6] 36.8%

C/C=C/c1cc2n(c1)C(=O)c1cc(OC3OC(C)C(NC)C(C)(O)C3O)c(C)c(O)c1NC2O (stereo not drawn)
inactive: [1] 20.9% | [2] 1.1% | [3] 20.8% | [4] 2.75% | [5] 14.2% | [6] -47.4%

CCCCCCCCCCC(O)C1CCC(C(O)CCC(O)C2CCC(CCCCCCC[C@H](O)CC3=C[C@@H](C)OC3=O)O2)O1 (stereo partly drawn)
inactive: [1] 31.4% | [2] 6.55% | [3] 1.55% | [4] 12.9% | [5] 19.1% | [6] 27.2%

Cc1ccc2[nH]c(=S)n(-c3ccc(Cl)cc3)c(=O)c2c1
inactive: [1] 9.3% | [2] 25.5% | [3] 29.9% | [4] 18.8% | [5] 24% | [6] -2.05%

CN(C)c1cc(C(C)(C)C)nc(C(C)(C)C)c1
inactive: [1] 7.65% and 3% | [2] -1.1% and -1.8% | [3] 8.6% and 5.1% | [4] 1.25% and -5.95% | [5] 0.3% and -4.75% | [6] 9.05% and 10.4%

CNC(=O)Oc1cc(OC)ccc1C(=O)c1ccccc1
inactive: [1] 2.45% | [2] 6.85% | [3] 32.6% | [4] -21.6% | [5] 5.35% | [6] 47%

COP1(=O)OCC(C)(C)CO1
inactive: [1] 16.4% | [2] -2.05% | [3] 12.7% | [4] 13.9% | [5] -1.55% | [6] 35.8%

CN(C)c1ccc(N=Nc2c([O-])ccc3ccccc23)cc1.[C-]#[O+].[C-]#[O+].[Ir]
inactive: [1] -7.05% | [2] -14.2% | [3] -30.2% | [4] 34% | [5] -10.2% | [6] -4.7%

CC(=O)O[C@H]1C(=O)[C@@]2(C)C(C(OC(=O)c3ccccc3)[C@]3(O)C[C@H](OC(=O)C(OC(=O)CCCC(=O)NCCCN(C)C)C(NC(=O)c4ccccc4)c4ccccc4)C(C)=C1C3(C)C)C1(OC(C)=O)COC1C[C@@H]2O (stereo partly drawn)
inactive: [1] -1.1% | [2] -0.35% | [3] 3.8% | [4] -10.3% | [5] -0.95% | [6] 7.35%

CC(C)(C)C1=CC(=C(P(=O)(O)O)P(=O)(O)O)C=C(C(C)(C)C)C1=O
inactive: [1] -32.6% | [2] -12.7% | [3] -49.5% | [4] -21.9% | [5] -47.8% | [6] -34.5%

[Be]=[Se]
inactive: [1] -21.1% | [2] -0.4% | [3] -2.9% | [4] 2.1% | [5] -11.4% | [6] 29.7%

COC(C(=O)O)(c1ccccc1)c1ccccc1
inactive: [1] -24.8% | [2] -18.9% | [3] 1.05% | [4] -33.9% | [5] -9.2% | [6] -0.35%

CC1(Cl)CC2C(CC1Sc1nnnn1-c1ccccc1)C2(C)C (stereo not drawn)
inactive: [1] -7.45% | [2] -35.2% | [3] -7.2% | [4] -20.6% | [5] -18.4% | [6] -7.2%

S=P(c1ccccc1)(N1CCOCC1)N1CCOCC1
inactive: [1] 7.8% | [2] -9.85% | [3] 7.65% | [4] -16.4% | [5] 13.4% | [6] -1.9%

[NH-]C(CCC(N)=O)C(=O)O.[NH-]C(CCC(N)=O)C(=O)O.[Zn+2] (stereo not drawn)
inactive: [1] -23.1% | [2] -22.9% | [3] -27.1% | [4] 13.3% | [5] -26.6% | [6] -38.2%

O=C(NCC(O)CO)c1cc([N+](=O)[O-])cc([N+](=O)[O-])c1N(CCCl)CCCl (stereo not drawn)
inactive: [1] 31.8% | [2] 19.8% | [3] 28.7% | [4] 2.05% | [5] 13.9% | [6] 12.6%

O=C(O)[C@@H](Cl)[C@@H](Cl)C(=O)O
inactive: [1] 30.7% | [2] -11.4% | [3] 22.9% | [4] 6.7% | [5] 9.55% | [6] 17.9%

CC[CH2][Sn]([CH2]CC)[CH2]CC.CC[CH2][Sn]([CH2]CC)[CH2]CC
active: [1] 99.2% | [2] 99.5% | [3] 99.5% | [4] 99.5% | [5] 98.6% | [6] 99.4%
